Among the data in ChEMBL document CHEMBL3988442, “University of Dundee, Small-Polar-MMV Screening Library” (2021) are Percent Effect values, retold here.

Holding throughout (set-up): scale not given: direction of the effect not stated beside the values
The target of assay [1] is Protein translocase subunit SecA (Escherichia coli (strain K12)) (UniProt P10408). As to the kind of experiment: Assay to Identify E. coli SecA ATPase Inhibitors. The conditions noted are these: 30 µM. Type of assay: functional.
The target in assay [2] is T1, Ubiquitin-activating enzyme e1, putative (Leishmania donovani (strain BPK282A1)) (UniProt E9BSI1).
T1 sequence (whole entry): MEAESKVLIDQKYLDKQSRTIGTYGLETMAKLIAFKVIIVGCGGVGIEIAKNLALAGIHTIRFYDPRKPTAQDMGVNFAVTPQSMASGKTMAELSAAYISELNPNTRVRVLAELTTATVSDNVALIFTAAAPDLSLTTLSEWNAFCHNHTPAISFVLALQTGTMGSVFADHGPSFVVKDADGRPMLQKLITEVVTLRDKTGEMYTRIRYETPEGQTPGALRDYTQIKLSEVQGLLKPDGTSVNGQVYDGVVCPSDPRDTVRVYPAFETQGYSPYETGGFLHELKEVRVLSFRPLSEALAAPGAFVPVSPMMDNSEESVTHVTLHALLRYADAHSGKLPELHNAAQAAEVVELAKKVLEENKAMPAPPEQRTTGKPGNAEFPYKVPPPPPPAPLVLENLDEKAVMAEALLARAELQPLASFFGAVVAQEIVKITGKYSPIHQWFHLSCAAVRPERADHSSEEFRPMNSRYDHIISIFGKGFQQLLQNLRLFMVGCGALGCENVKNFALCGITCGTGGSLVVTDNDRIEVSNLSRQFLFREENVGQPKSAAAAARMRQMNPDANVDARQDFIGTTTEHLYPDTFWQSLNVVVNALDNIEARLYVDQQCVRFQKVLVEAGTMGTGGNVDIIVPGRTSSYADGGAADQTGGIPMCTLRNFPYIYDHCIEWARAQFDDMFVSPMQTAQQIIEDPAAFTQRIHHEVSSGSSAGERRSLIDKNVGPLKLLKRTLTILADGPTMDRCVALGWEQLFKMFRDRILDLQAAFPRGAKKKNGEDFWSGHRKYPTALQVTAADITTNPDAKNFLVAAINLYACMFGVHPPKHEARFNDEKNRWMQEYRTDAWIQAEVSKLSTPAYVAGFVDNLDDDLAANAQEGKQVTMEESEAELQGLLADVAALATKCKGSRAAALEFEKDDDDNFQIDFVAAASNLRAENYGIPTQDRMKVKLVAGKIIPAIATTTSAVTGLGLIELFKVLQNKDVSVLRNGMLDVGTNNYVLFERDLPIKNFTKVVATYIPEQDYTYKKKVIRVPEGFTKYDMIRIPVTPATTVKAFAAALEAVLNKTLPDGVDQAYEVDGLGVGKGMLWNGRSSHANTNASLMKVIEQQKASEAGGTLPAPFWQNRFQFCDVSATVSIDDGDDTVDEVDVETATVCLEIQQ
As to the kind of experiment: Leishmania donovani Ubiquitin Activating Enzyme (LdE1). It counts as functional. The following applies: 30 µM.

The target in assay [3] is Sialic acid-binding Ig-like lectin 9 (Homo sapiens) (UniProt Q9Y336). As to the kind of experiment: Hs-Siglec9 ALPHAscreen SOP 20170721. The conditions noted are these: 10 µM. On the technique in general: Alpha assays give light when donor and acceptor beads are brought close together.
For the next assay, the system named is Trypanosoma cruzi. As to the kind of experiment: Trypanosoma cruzi phosphomannomutase and mannose-1-phosphate guanylyltransferase assay. Type of assay: functional. The following applies: 10 µM.
Assay [4] concerns the target T2, Arginase-2, mitochondrial (Homo sapiens) (UniProt P78540).
T2 sequence (whole entry): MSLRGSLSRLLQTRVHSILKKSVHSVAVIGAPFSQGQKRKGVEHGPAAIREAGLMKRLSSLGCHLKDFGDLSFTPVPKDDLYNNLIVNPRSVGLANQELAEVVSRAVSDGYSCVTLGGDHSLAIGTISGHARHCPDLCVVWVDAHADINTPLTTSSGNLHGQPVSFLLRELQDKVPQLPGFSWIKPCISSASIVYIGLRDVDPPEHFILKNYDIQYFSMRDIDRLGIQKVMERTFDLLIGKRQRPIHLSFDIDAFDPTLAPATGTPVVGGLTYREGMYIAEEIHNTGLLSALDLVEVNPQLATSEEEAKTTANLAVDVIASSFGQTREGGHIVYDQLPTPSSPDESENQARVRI
As to the kind of experiment: in vitro enzyme assay to detect the production of urea directly proportional to the activity of Arginase II. Note: in the data most compounds retested in dose-response had high values. It counts as functional. The conditions noted are these: 33.3 µM.

The target in assay [5] is T3, Proteasome subunit beta (Trypanosoma cruzi) (UniProt O96673).
T3 sequence (whole entry): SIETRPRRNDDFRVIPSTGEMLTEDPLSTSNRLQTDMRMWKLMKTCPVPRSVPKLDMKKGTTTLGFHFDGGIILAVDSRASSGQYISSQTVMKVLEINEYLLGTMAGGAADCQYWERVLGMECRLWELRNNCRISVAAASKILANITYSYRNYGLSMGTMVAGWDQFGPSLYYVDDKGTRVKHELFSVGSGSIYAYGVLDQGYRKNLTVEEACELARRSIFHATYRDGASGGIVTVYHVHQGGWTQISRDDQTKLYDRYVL
As to the kind of experiment: Trypanosoma cruzi proteasome chymotrypsin-like activity (TcProtChymo) assay. Note: in the data most compounds retested in dose-response had high values. The following applies: 9.37 µM. Type of assay: functional.

For a further assay, the species on record is Homo sapiens. As to the kind of experiment: To identify inhibition of the IFN signalling (Jak-Stat) pathway via expression of an eGFP reporter gene under the control of an IFN-stimulated response element (ISRE) containing MxA promoter. Type of assay: functional. The conditions noted are these: 30 µM. A general note: Reporter assays use an easily measured gene product as a stand-in for the process of interest.

For assay [6], the target named is T4, Tyrosyl-tRNA synthetase, putative (Trypanosoma cruzi (strain CL Brener)) (UniProt Q4DSP6).
T4 sequence (whole entry): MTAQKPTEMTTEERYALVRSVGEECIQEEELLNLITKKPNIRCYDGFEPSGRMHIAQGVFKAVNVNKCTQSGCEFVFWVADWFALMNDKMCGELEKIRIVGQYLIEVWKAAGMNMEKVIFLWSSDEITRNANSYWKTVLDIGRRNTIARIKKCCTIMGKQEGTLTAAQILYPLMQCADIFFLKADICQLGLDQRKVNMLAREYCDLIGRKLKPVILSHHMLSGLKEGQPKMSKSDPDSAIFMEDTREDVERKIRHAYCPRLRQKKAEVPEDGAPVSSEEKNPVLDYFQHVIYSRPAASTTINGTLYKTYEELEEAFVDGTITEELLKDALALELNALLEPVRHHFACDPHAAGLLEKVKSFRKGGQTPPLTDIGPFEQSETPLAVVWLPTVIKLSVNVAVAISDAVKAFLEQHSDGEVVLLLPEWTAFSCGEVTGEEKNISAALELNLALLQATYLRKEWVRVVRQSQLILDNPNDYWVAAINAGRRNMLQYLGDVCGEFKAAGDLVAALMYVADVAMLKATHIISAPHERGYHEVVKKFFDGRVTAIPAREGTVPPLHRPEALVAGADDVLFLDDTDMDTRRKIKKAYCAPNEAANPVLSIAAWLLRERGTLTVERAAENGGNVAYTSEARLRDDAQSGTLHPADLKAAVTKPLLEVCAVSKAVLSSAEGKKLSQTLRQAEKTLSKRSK
As to the kind of experiment: Trypanosoma cruzi tyrosyl tRNA synthetase (TcYRS) _High Tyrosine SOP. Note: in the data most compounds retested in dose-response had high values. It counts as functional. The following applies: 30 µM.

Assay [7] concerns the target T4, Tyrosyl-tRNA synthetase, putative (Trypanosoma cruzi (strain CL Brener)). As to the kind of experiment: Trypanosoma cruzi tyrosyl tRNA synthetase (TcYRS) SOP. It counts as functional. The conditions noted are these: 30 µM.
The target in assay [8] is Chromo domain-containing protein 1 (Saccharomyces cerevisiae (strain ATCC 204508 / S288c) (Baker's yeast)) (UniProt P32657). As to the kind of experiment: ScCHD-1 Enzyme Inhibition Assay. Note: in the data most compounds retested in dose-response had high values. Type of assay: functional. The following applies: 30 µM.

For part of these data: Entries with a potency or affinity are not part of this list.

Sequence of Protein translocase subunit SecA (Escherichia coli (strain K12)) (P10408 whole entry): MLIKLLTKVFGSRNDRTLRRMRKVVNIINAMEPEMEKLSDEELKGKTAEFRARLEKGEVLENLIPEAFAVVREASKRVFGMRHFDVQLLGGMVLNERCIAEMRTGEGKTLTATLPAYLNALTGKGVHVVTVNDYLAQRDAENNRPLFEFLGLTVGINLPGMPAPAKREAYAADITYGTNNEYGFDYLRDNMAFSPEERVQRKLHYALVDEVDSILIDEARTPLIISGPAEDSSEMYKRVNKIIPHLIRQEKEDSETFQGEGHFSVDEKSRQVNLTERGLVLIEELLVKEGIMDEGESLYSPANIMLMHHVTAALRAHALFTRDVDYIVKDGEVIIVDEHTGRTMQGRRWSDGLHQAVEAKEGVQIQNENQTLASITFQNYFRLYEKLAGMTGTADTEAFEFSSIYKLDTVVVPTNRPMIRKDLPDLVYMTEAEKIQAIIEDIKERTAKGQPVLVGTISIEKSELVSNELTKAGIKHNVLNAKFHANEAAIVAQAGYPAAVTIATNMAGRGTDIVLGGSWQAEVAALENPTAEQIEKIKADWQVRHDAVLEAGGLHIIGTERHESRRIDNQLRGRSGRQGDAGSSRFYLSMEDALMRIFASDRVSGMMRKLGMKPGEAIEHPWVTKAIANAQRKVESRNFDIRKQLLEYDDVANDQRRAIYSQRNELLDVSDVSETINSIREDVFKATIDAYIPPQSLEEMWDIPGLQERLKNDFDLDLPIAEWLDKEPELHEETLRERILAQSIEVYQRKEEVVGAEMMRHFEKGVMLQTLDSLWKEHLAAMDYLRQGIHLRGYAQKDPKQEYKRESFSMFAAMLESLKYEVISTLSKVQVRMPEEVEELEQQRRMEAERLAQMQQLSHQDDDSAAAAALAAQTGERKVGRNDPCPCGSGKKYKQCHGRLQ
Sequence of Sialic acid-binding Ig-like lectin 9 (Homo sapiens) (Q9Y336 whole entry): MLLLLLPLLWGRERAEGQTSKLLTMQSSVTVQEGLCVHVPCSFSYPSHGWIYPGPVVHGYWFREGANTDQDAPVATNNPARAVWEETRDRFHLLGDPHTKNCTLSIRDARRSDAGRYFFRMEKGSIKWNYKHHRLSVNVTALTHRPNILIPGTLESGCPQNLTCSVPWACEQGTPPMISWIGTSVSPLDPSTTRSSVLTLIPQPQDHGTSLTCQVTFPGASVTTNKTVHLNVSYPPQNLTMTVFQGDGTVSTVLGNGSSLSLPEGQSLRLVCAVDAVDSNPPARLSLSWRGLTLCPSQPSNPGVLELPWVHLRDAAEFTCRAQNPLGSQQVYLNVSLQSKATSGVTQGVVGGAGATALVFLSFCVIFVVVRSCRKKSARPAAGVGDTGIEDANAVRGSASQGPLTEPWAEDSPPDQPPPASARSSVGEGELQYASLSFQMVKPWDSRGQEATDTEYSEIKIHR
Sequence of Chromo domain-containing protein 1 (Saccharomyces cerevisiae (strain ATCC 204508 / S288c) (Baker's yeast)) (P32657 whole entry, the tested form may be a part): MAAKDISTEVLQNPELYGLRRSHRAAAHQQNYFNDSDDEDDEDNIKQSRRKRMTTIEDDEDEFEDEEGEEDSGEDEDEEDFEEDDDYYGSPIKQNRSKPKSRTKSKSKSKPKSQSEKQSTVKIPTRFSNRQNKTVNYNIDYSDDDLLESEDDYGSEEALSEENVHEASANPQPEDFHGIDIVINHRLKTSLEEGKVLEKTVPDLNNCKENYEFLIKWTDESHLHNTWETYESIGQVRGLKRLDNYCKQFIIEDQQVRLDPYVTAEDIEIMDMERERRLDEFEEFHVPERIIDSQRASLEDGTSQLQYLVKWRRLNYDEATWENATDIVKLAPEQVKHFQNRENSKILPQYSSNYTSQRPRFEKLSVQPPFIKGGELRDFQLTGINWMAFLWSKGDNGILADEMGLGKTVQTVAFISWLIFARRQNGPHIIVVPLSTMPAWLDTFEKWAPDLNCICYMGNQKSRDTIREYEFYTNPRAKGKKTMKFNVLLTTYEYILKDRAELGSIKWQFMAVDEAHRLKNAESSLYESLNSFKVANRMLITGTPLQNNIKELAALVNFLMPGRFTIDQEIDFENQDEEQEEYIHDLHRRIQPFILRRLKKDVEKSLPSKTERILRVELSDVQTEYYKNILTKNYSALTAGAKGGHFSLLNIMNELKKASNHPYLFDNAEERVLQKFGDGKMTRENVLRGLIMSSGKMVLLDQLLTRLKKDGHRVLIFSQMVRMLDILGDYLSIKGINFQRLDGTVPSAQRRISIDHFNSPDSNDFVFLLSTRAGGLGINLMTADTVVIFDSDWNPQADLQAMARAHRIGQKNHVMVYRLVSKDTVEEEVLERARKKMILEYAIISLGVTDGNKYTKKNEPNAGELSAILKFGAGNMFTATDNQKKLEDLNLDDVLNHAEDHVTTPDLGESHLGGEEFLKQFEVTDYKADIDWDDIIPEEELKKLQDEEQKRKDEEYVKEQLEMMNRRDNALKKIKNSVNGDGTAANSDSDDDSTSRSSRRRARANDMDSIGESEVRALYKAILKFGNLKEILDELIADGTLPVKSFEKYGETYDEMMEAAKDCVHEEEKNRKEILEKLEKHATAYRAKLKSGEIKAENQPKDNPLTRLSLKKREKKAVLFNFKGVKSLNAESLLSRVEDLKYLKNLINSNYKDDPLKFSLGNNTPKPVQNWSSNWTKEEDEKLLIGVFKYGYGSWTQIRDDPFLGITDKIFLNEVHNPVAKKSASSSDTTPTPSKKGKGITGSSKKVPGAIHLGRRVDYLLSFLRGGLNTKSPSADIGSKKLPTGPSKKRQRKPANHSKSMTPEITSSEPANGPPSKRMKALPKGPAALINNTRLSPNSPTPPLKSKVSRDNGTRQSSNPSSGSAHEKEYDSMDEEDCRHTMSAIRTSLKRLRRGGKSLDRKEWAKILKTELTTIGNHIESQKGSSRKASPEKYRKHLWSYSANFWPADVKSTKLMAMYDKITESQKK

With `COc1ncc(CN2CC[C@@](C)(O)[C@H](Oc3cccc(F)c3)C2)cn1`, the Percent Effect in [1] was -2.75%; in assay [2], 9.33%; in assay [3], -0.132%; in the assay with Trypanosoma cruzi, -2.76%; in assay [4] it was -1.33%; in assay [5], 6.73%. The Percent Effect is 8.72% in the assay listed under Homo sapiens, 4.23% in [6], 10% in assay [7] and -23.1% in assay [8].

With `CN(C)CCN1CCC2(CCN(C(=O)c3ccc(F)cc3)CC2)C1=O`, the Percent Effect in [1] is -1.6%; in assay [2], 14.3%; in assay [3], -0.427%; in the assay with Trypanosoma cruzi, -5.44%; in assay [4] it was 2.28%; in assay [5], 16.7%. Also, the Percent Effect in the assay listed under Homo sapiens is 12.2%; in assay [6] it was 10.6%; in assay [7], 12.5%; in [8], -6.97%.

Regarding `COc1ncccc1C(=O)N1CCn2c(COCC3CC3)cnc2C1C` (stereo not given), the Percent Effect in assay [1] is -3.37%; in assay [2] it was 3.9%; in assay [3], -3.01%; in the assay on Trypanosoma cruzi it was 1.07%; in [4] it was -1.62%; in assay [5], 8.21%. Further, the Percent Effect in the assay listed under Homo sapiens is -16%; in [6], 4.74%; in assay [7], 7.69%; in [8] it was 1.11%.

Consider `COCCOc1cccc(C(=O)N2CCCC(n3cccn3)C2)c1` (stereo not given), for which the Percent Effect in assay [1] is -3.05%; in assay [2], 2.6%; in assay [3], 10.5%; in the assay on Trypanosoma cruzi, -0.746%; in assay [4], -1.84%; in assay [5] it was 2.28%. For the same compound, the Percent Effect in the assay filed under Homo sapiens is 7.63%; in assay [6], 0%; in [7] it was 4.71%; in assay [8], 3.61%.

On to `O=C1C(NCc2nnc3n2CCCC3)CCCN1c1cccc(F)c1` (stereo not given), for which the Percent Effect is 0.699% in assay [1]; 10.3% in assay [2]; -12.3% in [3]; -1.6% in the assay with Trypanosoma cruzi; 6.56% in assay [4]; 16.8% in [5]. In addition, the Percent Effect in the assay filed under Homo sapiens was 19.1%; in [6], 10.1%; in [7], 13.2%; in [8], -2.66%.

On to `CCS(=O)(=O)N1C[C@@H](OCc2cccnc2)[C@H]2OCCC[C@H]21`, for which the Percent Effect in [1] is -10.2%; in [2] it was 1.3%; in assay [3], 6.61%; in the assay with Trypanosoma cruzi it was -4.58%; in [4] it was -3.64%; in assay [5], 7.68%. Moreover, the Percent Effect was found to be 9% in the assay listed under Homo sapiens, 4.74% in assay [6], 7.69% in [7] and 0.0373% in assay [8].

For `O=C(Nc1ccccc1)C1=CC2(CCNCC2)c2ccccc21`, the Percent Effect in assay [1] was -2.8%; in assay [2], 9.09%; in assay [3] it was 1.86%; with Trypanosoma cruzi, -0.938%; in assay [4], 3.2%; in assay [5] it was 13.5%. The Percent Effect in the assay filed under Homo sapiens was -1.59%; in [6] it was -2.9%; in assay [7], -2.5%; in assay [8], -4.38%.

`O=S(=O)(CCCN1CCCC1Cn1cccn1)c1ccccc1` (stereo not given): the Percent Effect in [1] is -5.34%; in assay [2], 7.79%; in [3], 19.1%; with Trypanosoma cruzi, -2.24%; in assay [4], -0.205%; in assay [5] it was 7.19%. Further, the Percent Effect in the assay filed under Homo sapiens is 2.19%; in assay [6], 6.86%; in assay [7] it was 16.5%; in [8], -5.4%.

Turning to `Cc1ccc(C(=O)N2CCN(Cc3ccsc3)CC2)n1C`, the Percent Effect in assay [1] was -2.67%; in assay [2], 5.33%; in [3], 2.26%; in the assay with Trypanosoma cruzi, -1.61%; in assay [4] it was 0.887%; in [5], 5.34%. Moreover, the Percent Effect in the assay listed under Homo sapiens is -8.24%; in assay [6], 5.79%; in assay [7], 7.69%; in assay [8] it was -6.68%.

For `COc1cccc2c1OCC(C(=O)N1CCN(S(C)(=O)=O)CC1)C2` (stereo not given), the Percent Effect in assay [1] is -5.76%; in assay [2], 16.2%; in [3], 16.9%; in the assay on Trypanosoma cruzi it was 6.69%; in assay [4], 11.5%; in assay [5], 9.25%. For the same compound, the Percent Effect in the assay listed under Homo sapiens was 11.4%; in [6] it was 7.98%; in assay [7] it was 17.1%; in assay [8], -8.92%.

For `CC(NC(=O)N1CCN(c2ccccc2)CC1)c1nncn1C` (stereo not given), the Percent Effect in assay [1] is 1.88%; in assay [2] it was 10.7%; in assay [3] it was -3.63%; in the assay on Trypanosoma cruzi, -2.81%; in [4] it was 7.54%; in [5], 11.4%. Moreover, the Percent Effect in the assay listed under Homo sapiens is 13.4%; in assay [6], 3.68%; in assay [7], 5.13%; in assay [8], -13.8%.

In the case of `O=C(Cc1cccnc1)N1CCC(OCc2ccccc2)CC1`, the Percent Effect in [1] was -7.08%; in assay [2], -8.11%; in assay [3], 3%; in the assay with Trypanosoma cruzi, -2.42%; in [4], -0.35%; in assay [5], 13.2%. Further, the Percent Effect came to 24.2% in the assay filed under Homo sapiens, 6.92% in assay [6], 19.5% in assay [7] and 101% in [8].
